In PubChem BioAssay AID618 (Sanford-Burnham Center for Chemical Genomics, 2007):
The whole screen tested about 87,000 compounds, of which about 540 (0.62%) were called active. The rule behind the calls is not given here. For the sample, actives were picked, then their nearest neighbours and some compounds at random. Potency and affinity values are given separately.

Experiment: MT1-MMP gene expression reporter suppression – cell-based, luciferase reporter, luminescence (AID 618);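 note: actives suppress MT1-MMP promoter-driven transcription so potencies describe inhibitors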
Conditions: MT1-MMP promoter luciferase reporter cells

outcome, inactive:
COc1ccccc1-c1cc(C(F)(F)F)nc(S(=O)(=O)CCCC(=O)N2CCCCC2C)n1 (stereo unspecified)
CC(C)C(=O)N(Cc1cc2ccccc2[nH]c1=O)C(C)C
Cc1csc(-c2coc3cc(O)cc(C)c3c2=O)n1
COCc1nnc(NC(=O)c2cc(Cl)ccc2OC)s1
COc1ccc(CNc2ccccc2SC)cc1OC
CC1CC(C)CN(C(=O)CSc2nnc(-c3ccc(Cl)cc3)o2)C1 (stereo unspecified)
CCOC(=O)CCc1c(C)n(CC)c2cc(-c3ccccc3OC)nn2c1=O
COC(=O)c1sc(S(=O)(=O)NCc2cccs2)c(C(=O)OC)c1C
Cc1cccc(N2CCN(C(=O)c3cc4c(=O)n(C)c5ccccc5c4n3C)CC2)c1C
Cc1ccc(SCc2nc(-c3ccccc3)no2)cc1
Nc1c(C(=O)Nc2ccccc2)sc2nc3c(c(-c4ccco4)c12)CCC3
CCCCCn1c(=O)[nH]c2cc(C(=O)N3CCN(CC)CC3)ccc2c1=O
COc1cccc(CNC(=O)c2cc3ccccn3n2)c1
CCc1cn([C@H]2C[C@H](O)[C@@H](CO)O2)c(=O)[nH]c1=O
Cc1cc(C)nc(NC2=NC3CCCCC3N2)n1 (stereo unspecified)
COc1ccc(-c2nc(-c3cccc(C)c3)no2)cc1OC
Cc1ccc(C)c(C(=O)CC2(O)C(=O)Nc3ccccc32)c1 (stereo unspecified)
CCCn1c(=O)c2ccccc2n2c(SCC(=O)c3cc(C)n(CCOC)c3C)nnc12
CN1CC=C2C(C#N)=C(N)C(C#N)(C#N)[C@H](c3ccoc3)[C@H]2C1
Cc1cc(OCCCCCNCCO)cc(C)c1Cl
c1cc(-c2noc(-c3ccc4c(c3)OCO4)n2)ccn1
CCOC(=O)c1nn(-c2ccc3c(c2)OCO3)cc1O
COc1ccc(Nc2cc(C)nc3nc(C)nn23)cc1Cl
Cc1cc2ncn(CC(O)COC3CCCCC3)c2cc1C (stereo unspecified)
Cc1cc2nnc(SCC(=O)N3C(C)CCCC3C)n2c(N)n1 (stereo unspecified)
CN=Cc1c(NC)nc2c(C)cccn2c1=O
CC(C)(C)c1cc(NCCCn2ccnc2)n2ncc(-c3ccc(Cl)cc3)c2n1
CCn1c(C)nc2cc(S(=O)(=O)N3CCCC3)ccc21
Cc1c(C(N)=O)sc2nc(-c3ccccc3)cn12
Cc1cc(S(=O)(=O)Nc2ccc(N(C)C)cc2)c(C)s1
COCCn1nnnc1CN1CCC(C)CC1
COc1ccc(CCNC(=O)N2CCOCC2)cc1
Cn1ncc(N=Cc2ccc([N+](=O)[O-])cc2)c1C(=O)N1CCOCC1
CC1=CC(C)(C)N2C(=O)C3(C(C#N)=C(N)Oc4cc(O)ccc43)c3c(C)c(C)cc1c32 (stereo unspecified)
CCOC(=O)C1CCCN(c2ncnc3c2[nH]c2cccc(OC)c23)C1 (stereo unspecified)
O=C(NCCCO)C12CC3CC(CC(C3)C1)C2
O=C(Cn1nc(-c2ccccc2F)ccc1=O)NCc1ccc2c(c1)OCO2
COc1ccc2c(c1)C(C)=CC(C)(C)N2C(=O)CN1C(=O)CCC1=O
COc1ccc(C2=NOC(C(=O)NCc3cccs3)C2)cc1 (stereo unspecified)
CCN(CCCNC(=O)CN1C(=O)COc2ccccc21)c1ccccc1
COc1ccc(CNC(=O)CCCCCn2c(SCC#N)nc3cc4c(cc3c2=O)OCO4)cc1
O=C(O)CNS(=O)(=O)c1cc(Cl)c(Cl)cc1Cl
CN(C(=O)c1ccno1)c1nnc(-c2cnccn2)s1
COc1ccc(CNC(=O)Nc2ccc(C)cc2)cc1
COc1ccc(C2C(C#N)=C(N)Oc3n[nH]c(-c4ccccn4)c32)c(OC)c1OC (stereo unspecified)
Cc1nc2nc(-c3ccccc3)cn2nc1C
O=C1NC2(CCOc3ccccc32)C(=O)N1CC(=O)N(Cc1ccccc1)C1CCS(=O)(=O)C1 (stereo unspecified)
CC1CCCCC1NC(=O)C1CCN(S(=O)(=O)N2CCC3(CC2)OCCO3)CC1 (stereo unspecified)
O=C(Nc1ncc(Cc2ccccc2)s1)C1COc2ccccc2O1 (stereo unspecified)
C=C(C)Cn1c(CCNC(=O)C(C)(C)C)nc2ccccc21
CC(=O)N1CCc2[nH]c3ccccc3c2C1
COc1cc(C)c(Cl)cc1S(=O)(=O)n1cnc(C)c1
Nc1sc2c(c1C(=O)NC1CCS(=O)(=O)C1)CCCC2 (stereo unspecified)
COc1cc(CN2CCN(S(=O)(=O)c3ccc(F)cc3)CC2)cc(OC)c1OC
COc1ccccc1NC(=O)CSc1nnnn1-c1ccc(C)cc1
C/C=C/c1ccc(OCCCNC)c(OC)c1

outcome, active:
CCCOc1ccc2ccccc2c1/C=N/n1c(C)nnc1-n1nc(C)cc1C
CN1Cc2cc(C(=O)c3cc(Cl)cc(CSc4ncccn4)c3O)cnc2NC1=O
COc1cccc(N2CCN(c3ncnc4c3[nH]c3ccc(F)cc34)CC2C)c1 (stereo unspecified)
COc1cccc(-c2cn3nc4c(nc3n2)CCCC4)c1
O=c1[nH]c(=O)n([C@H]2C[C@H](O)[C@@H](CO)O2)cc1F
